# Test results reported in PubChem BioAssay (NCI).
# About 79,000 compounds went through this panel and 15% of them were active in at least one assay; those are over-represented in the sample as a whole. A number with no mark means an inactive call. Rule as the data show it: active = growth inhibition above about 70%; inactive = the rest. Where a SMILES comes first, the peptide text is derived from it. The star is where a group is joined. Boc = CC(C)(C)OC(=O)*; OtBu = CC(C)(C)O*
# Test: NCI Yeast Anticancer Drug Screen. Data for the rad50 strain (AID 155);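 also: 0% = growth of vehicle-only cultures of the same strain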
# Settings: S. cerevisiae rad50 strain growth inhibition; at 50.0 µM; hits give high values
# Summary of the method: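 A DNA repair-deficient yeast mutant serves as the test organism; compound-induced growth inhibition is calculated against vehicle-treated cells.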
row,Compound,growth inhibition [%]
1,C=C(C)CC(O)CCCCC (configuration not stated),15.1
2,CC(=O)OCC1OC(n2cnc(Br)c2[N+](=O)[O-])C(OC(C)=O)C1OC(C)=O (configuration not stated),30.6
3,CCCC(=O)OCCOc1ccccc1,18.1
4,O=c1c2cccnc2cc(-c2ccccc2)n1CCO,-27.5
5,C/C(=N\N=C(\Cc1ccccc1)c1ccccc1)c1ccccc1,1.7
6,Nc1cccnc1NCC(O)c1ccccc1 (configuration not stated),1.9
7,C[C@@H]1OC(=O)N2CCCC(=C3SCCCS3)C12 (some centres not stated),0.6
8,CCNC(=O)[B-][N+](C)(C)C,6.75
9,Cc1cc(NN)c2cc3c(cc2n1)OCO3,12.4
10,CCCCCN(CCCCC)CC(O)c1cc(-c2ccccc2)nc2c(Cl)cc(Cl)cc12 (configuration not stated),42
11,CCOc1ccc(N=Cc2cc(Br)ccc2O)cc1,2.55
12,O=C1CSC(/C(=C/c2ccccc2)c2nc3ccccc3[nH]2)=N1,6.65
13,O=C(N/N=C(/c1nc2ccc(Cl)cc2[nH]c1=O)C(O)c1ccc(Cl)cc1Cl)c1ccncc1 (configuration not stated),12.5
14,CCOC(=O)C1=C(O)c2ccccc2S(=O)(=O)N1C (tested in a mixture with another compound),4.05
15,CCCCC(O)(CCCC)CC(C)C,8.4
16,COc1ccc(OC)c(NC(=O)C(=O)NNC(=O)c2sc(NNC(C)=O)nc2C)c1,66.7
17,CCOC(=O)C(CCN(C)C)(CCN(C)C)c1ccccc1,-6.3
18,COc1cc(NC=C2C(=O)OC(C)(C)OC2=O)c(OC)c(C)c1OC,1.25
19,CC(C)(C)OC(=O)CC(NC(=O)OC(C)(C)C)C(=O)NC(Cc1ccccc1)C(N)=O (configuration not stated) (Boc-Asp(OtBu)-Phe-NH2; configuration not given here),-23.1
20,CCOC(=O)C(c1ccccc1)N(CCCN(CC)CC)c1ccccc1 (configuration not stated),-10.8
21,CC1(C)OC2(C)CCC1C1C2N1C(=O)Nc1cccc(Cl)c1 (configuration not stated),-4.05
22,CC(=O)OCC12CCC(O1)C1C(=O)OC(=O)C12 (configuration not stated),-3.85
